Bioassay records from PubChem BioAssay.
Shown are actives, neighbours in structure and some others; about 2.2% of the full set was active somewhere.
SMARCA2 act = SMARCA2 (BRM) function activators, primary screen, cell-based, luminescence, high throughput; MG213 cells, MMTV-luciferase reporter, dexamethasone, overnight; actives 1% (n = 370,000); AID 652017, 2013; activation, % at 9.1 µM; in the data active = activation above about 7.8%;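 note: 0% = vehicle wells and 100% = reference activator wells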
GAA850 FXN act = FXN promoter activators, primary screen, cell-based, luciferase luminescence, HEK293 lucGAA850; HEK293 lucGAA850 FXN promoter luciferase reporter, 24 h; percent of 10 µM SAHA response; activation, % at 6 µM; actives 0.56% (n = 360,000); AID 540364, 2011;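 active = activation above the average of all compounds screened plus 3 SD, cutoff fixed separately per campaign, cut at about 7.5% in these data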;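 note: 0% = DMSO wells and 100% = 10 µM SAHA wells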
Hsp70 act = Hsp70 transcriptional activators, primary screen, cell-based, HeLa, Hsp70 promoter luciferase, luminescence, 10 µM; HeLa Hsp70 promoter luciferase reporter; scaled: vehicle 0, proteasome-inhibitor control 100%; activation, % at 10 µM; actives 0.04% (n = 200,000); AID 1203, 2008;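 active = activation above the mean across all tested compounds plus 3 SD, cutoff set per campaign, cut at about 5.5% in these data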;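 note: 100% = MG132 at 30 µM as the positive control and 0% = DMSO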
HIF activator = HIF pathway transcriptional activators, primary screen, cell-based, U2OS HRE-luciferase, luminescence; U2OS HRE-luciferase reporter; normalized: DMSO 0%, desferrioxamine 100%; activation, % at 7.5 µM (by protocol); actives 0.32% (n = 300,000); AID 1910, 2009;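 active = mean activation of at least 10% of the iron chelator positive control signal, with at least half of replicates also reaching 10%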
GalR3 antag = GalR3 antagonists in HEK293 cells, primary screen, cell-based, fluorescence readout | HEK293 GalR3-CNG cAMP membrane potential fluorescence; galR3 body fused to GalR1 C-terminus | Galanin receptor type 3 (Homo sapiens), O60755 | actives 0.44% (n = 360,000) | inhibition, % at 3 µM;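 active = inhibition above the screen-wide average plus 3 SD, cut at about 13% in these data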;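 note: forskolin and galanin both at EC90 stimulate the cells; cAMP rise reported by CNG channel membrane potential dye signal; 0% = forskolin plus galanin with DMSO and 100% = forskolin alone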
Target sequence (O60755 1-299 limits assumed): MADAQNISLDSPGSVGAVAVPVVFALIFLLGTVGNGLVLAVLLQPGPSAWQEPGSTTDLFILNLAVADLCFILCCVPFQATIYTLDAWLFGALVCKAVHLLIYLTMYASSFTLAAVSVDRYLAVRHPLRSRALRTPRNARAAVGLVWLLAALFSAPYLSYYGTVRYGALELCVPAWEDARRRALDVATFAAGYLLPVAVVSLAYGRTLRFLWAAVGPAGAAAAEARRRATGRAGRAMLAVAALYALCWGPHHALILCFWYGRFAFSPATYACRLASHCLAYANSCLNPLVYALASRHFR
SMARCA2 conf = SMARCA2 (BRM) function activators, confirmation, cell-based, luminescence, triplicate | shares compounds with SMARCA2 act | MG213 cells, MMTV-luciferase with dexamethasone, overnight; MG213 cells expressing E1A, Rb sequestered; DMSO wells 0%, reference activator 100% | activation, % at 9.1 µM | actives 30% (n = 3,500) | AID 652260, 2013;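 active = activation above its plate's cutoff, the mean activation of tested wells plus 3 SD, cut at about 7.9% in these data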
GAL4-VP16 Luc = GAL4-VP16 luciferase reporter activation, counter-screen for SMARCA2 (BRM) activator project, cell-based, pG5luc, luminescence, high throughput; activation, % at 9.1 µM; actives 41% (n = 3,500); shares compounds with SMARCA2 act; AID 686939, 2013; HEK293 GAL4-VP16 pG5luc reporter; scaled: DMSO wells 0%, SAHA wells 100%;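 active = activation above the solvent-only control well mean plus 3 SD, averaged across control plates, cut at about 5.2% in these data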
Active calls of the source: *; · = no result given.

SMILES | SMARCA2 act | GAA850 FXN act | Hsp70 act | HIF activator | GalR3 antag | SMARCA2 conf | GAL4-VP16 Luc
COc1cc(OCc2ccccc2)c2c(CCC(=O)O)cc(=O)oc2c1 | 8.5* | 2.3 | · | · | -1.7 | -2.5 | 0.6
CC(CN1C(C)CCCC1C)OC(=O)c1ccccc1Br (stereo not given) | 8.4* | 0.5 | · | 1.5 | -11.0 | 2.3 | 0.1
CCOc1ccc(/C=N/N2C(=O)C(CC(=O)Nc3ccc(F)cc3F)SC2=NC)cc1OC (stereo not given) | 0.5 | 1.5 | -0.4 | 0.0 | 0.3 | · | ·
CN(C)c1ccc(/C=C/C(=O)c2ccc3c(c2)OCO3)cc1 | 8.0* | -0.5 | · | · | -6.0 | 0.7 | 3.0
CC(=O)c1sc(NC(=O)CCS(=O)(=O)c2ccccc2)nc1C | 11.2* | 5.3 | · | 0.6 | -1.8 | 7.8* | 0.0
N#C/C(=C\c1ccc[nH]1)C(=O)Nc1ccccc1[N+](=O)[O-] | 10.7* | 6.4 | · | 1.6 | -3.8 | 13.8* | 6.1*
COC(=O)[C@@]12CCCCC3=C1N(CCC3)C(=O)[C@H]2CC(=O)NCCC(C)C | -2.6 | · | · | · | · | · | ·
O=C(Nc1cccc(C(F)(F)F)c1)OCCCN1CCC2(CCC(c3ccccc3)CC2)C1=O (stereo not given) | -2.8 | · | · | · | · | · | ·
Cc1nc(N2CCc3ccccc3C2)[nH]c(=O)c1Cc1ccccc1 | 5.4 | 0.3 | -0.1 | -0.1 | 0.7 | · | ·
O=C(Nc1ccccc1Cl)c1ccccc1 | 8.8* | 2.3 | -0.1 | 1.6 | 1.5 | 2.1 | 5.6*
O=C(Nc1cccc(Cl)c1)c1cnn2cccnc12 | 8.1* | 5.2 | 0.0 | 2.4 | -4.5 | 8.3* | 12.0*
c1coc(CNc2nc3ccccc3s2)c1 | 9.7* | 3.7 | · | -8.0 | -8.9 | 15.0* | 12.2*
O=C(NN=Cc1ccccc1Cl)c1ccc([N+](=O)[O-])cc1 | 1.9 | -1.4 | · | · | -2.8 | · | ·
Cc1ccc(C(=O)N/N=C2\CCc3ccccc32)c(C)c1 | 8.5* | 2.4 | -0.1 | 1.5 | -0.6 | 7.2 | 11.0*
CC1CCN(CCc2nc3cc(NC(=O)NC4CCCCC4)ccc3n2C)CC1 | 8.5* | 4.6 | -0.2 | 0.3 | -6.1 | 4.4 | 1.1
CC(C)n1nnnc1C1(C)CSCC(=O)N1Cc1cccc(F)c1 (stereo not given) | -1.5 | · | · | · | · | · | ·
O=[N+]([O-])c1ccc(CN2CCCCCC2)cc1 | 1.6 | -0.4 | · | -2.5 | -9.9 | · | ·
OCCN1CCN(Cc2cc(Cl)c3cccnc3c2O)CC1 | 5.4 | -1.2 | 0.4 | 2.5 | -3.1 | · | ·
O=C(COc1ccc(F)cc1Br)N1CCc2ccccc21 | 11.5* | 4.5 | 0.1 | 4.0 | -6.8 | 6.3 | 13.6*
COc1ccc(OC)c(S(=O)(=O)N2CCCCC2C(=O)N2CCCN(C)CC2)c1 (stereo not given) | 3.2 | · | · | · | · | · | ·
O=C([C@@H]1C[C@H]1c1ccccc1)N1CC[C@H]2[C@H](CCCN2Cc2ccc(F)cc2)C1 | -1.6 | · | · | · | · | · | ·
COC(=O)[C@]12C[C@H](CC(=O)N3CCSCC3)C(=O)N(Cc3ccco3)C1=C[C@H](C(C)C)O[C@@H]2C1CC1 | 1.1 | · | · | · | · | · | ·
NS(=O)(=O)c1ccc(NC(=O)CSc2nnc(-c3cccs3)o2)cc1 | -3.9 | · | · | · | · | · | ·
COCc1cc(CN2CCCC2)c(O)c2ncccc12 | -1.8 | 4.0 | -0.5 | -0.1 | -8.2 | · | ·
O=Nc1c2nc3ccccc3n(O)c-2c2ccccc12 | 8.0* | 6.3 | 0.1 | 2.8 | -3.5 | 28.5* | 5.5*
COc1ccccc1CCn1cnc(-c2cccc(Br)c2)c1CC(C)C | -8.2 | · | · | · | -7.6 | · | ·
Cc1ccc(CNC(=O)C2CCC(=O)N(C3CCCC3)C2)c(F)c1F (stereo not given) | 9.7* | 1.8 | · | 0.5 | -9.9 | -2.4 | 0.2
